Pf growth 48h = P. falciparum growth inhibition at 48 hours (one generation); 5.9% of 310,000 active; Potency, µM (top dose mostly 28.7 µM), usual class: inhibitors; P. falciparum luciferase growth in erythrocytes, 48 h
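Firefly luciferase activity from engineered P. falciparum reports growth; inhibitors lower the luminescent signal. Cultures contained 2% hematocrit erythrocytes at 0.1% final parasitemia.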
Pf growth 96h = inhibits malaria parasite growth, 96 h; Potency, µM (series often up to 28.7 µM), hits mostly inhibitors; P. falciparum luciferase reporter growth, 96 h; 6.9% of 320,000 active
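P. falciparum expressing integrated firefly luciferase grown in erythrocytes (2% hematocrit, 0.05% parasitemia final) with compounds for 96 hours at 37 C, 5% CO2. Growth inhibition read as loss of luminescence after adding luciferase detection reagent.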
Shiga inhibitor = Shiga toxin inhibition; Vero cells, Shiga toxin protein synthesis inhibition reporter; inhibition, % at 38.7 µM; 9.2% of 290,000 active; in the data active = inhibition mostly above about 28%, no sharp cut-off; inactive = mostly below about 43%
NS1 function inh = influenza NS1 inhibition; 0.4% of 270,000 active; Potency, µM (top dose mostly 46.1 µM); calls by dose curve; also: actives are rising curves; nearly all actives have a fitted effect of over 50% in size
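S. cerevisiae expressing influenza A NS1, grown in glucose, washed, then diluted 1:100 into pH 6.0 -URA galactose medium with 23 nl compound. Growth recovery read as OD600; NS1-free strain serves as control.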
Cycloheximide cs = counter-screen for Shiga toxin inhibitors: cycloheximide protein synthesis inhibition; max response, %; 12% of 300,000 active; cell reporter, cycloheximide protein synthesis inhibition counterscreen; AID 2314; in the data active = max response mostly above about 13%, no sharp cut-off; inactive = mostly below about 14%; also: read at 38.3 µM for the half of the compounds with a filed dose
Of the large screens only hits and unclear results are named; the others gave an inactive call. In the library only some 21% were active in any assay of this set; here they are far more common. Unless noted, calls follow the shape of the dose curve; as a rule, active = well fitted inhibition curve with a large enough effect; inconclusive = small, poorly fitted or top-dose-only effect, or another doubt; inactive = no such curve, though single readings can be large or run the other way.

Cc1cc(C)c2c(=O)n(CC(=O)N3CCC(N4CCCCC4)CC3)sc2n1	Pf growth 96h inconclusive (no result: Pf growth 48h)
CCc1ccc(C(=O)CSC2=C(C#N)C(c3ccco3)C(C(C)=O)=C(C)N2)cc1 (centres undefined)	Pf growth 48h inconclusive, NS1 function inh inconclusive, Cycloheximide cs 30.1
COc1ccc(N2C(=O)NC(NS(=O)(=O)c3ccc(NC(C)=O)cc3)(C(F)(F)F)C2=O)cc1 (centres undefined)	Pf growth 96h 9.28µM
NC(=O)CCCCC1CCSS1 (centres undefined)	Pf growth 48h inconclusive, Pf growth 96h 10.7µM (no result: Shiga inhibitor, NS1 function inh, Cycloheximide cs)
COc1cc(/C=N/Nc2nc(Nc3ccc(C)cc3)nc(-n3nc(C)cc3C)n2)cc(OC)c1OC	Pf growth 96h 1.85µM, Shiga inhibitor 108.7 (no result: Pf growth 48h)
Cc1ccc(Cl)cc1NC(=O)c1cc(NC(=O)C2CCCCC2C(=O)O)ccc1N1CCOCC1 (centres undefined)	NS1 function inh inconclusive
COc1cc(OC)c2c(-c3cccc(-c4ccc(O)cc4)c3)cc(=O)oc2c1	none (no result: Pf growth 48h, Pf growth 96h, NS1 function inh)
Cc1c2cc[n+](CCN3CCCCC3)cc2c(C)c2c1[nH]c1ccc(O)cc12	none (no result: Pf growth 48h, Pf growth 96h, Shiga inhibitor, Cycloheximide cs)
COc1ccc(C(=O)NCc2ccc3c(c2)OCO3)cc1S(=O)(=O)N(C)Cc1ccccc1	none
Cc1cc(C)c(S(=O)(=O)Cc2ccc(Cl)cc2)c(=O)[nH]1	Pf growth 48h 10.4µM (no result: NS1 function inh)
Cc1ccc(NC(=O)c2ccc(F)cc2F)cc1NS(C)(=O)=O	Shiga inhibitor 61
Cc1ccccc1NC(=O)CC(=O)c1ccccc1	Cycloheximide cs 18
COc1ccc(CC(=O)N2CCc3ccccc3C2)cc1	Pf growth 96h 8.28µM, Shiga inhibitor 23.8, Cycloheximide cs 22.1
CCSC1=N/C(=C\C=C2/Oc3ccccc3N2CC)C(=O)S1	none
CCOC(=O)/C(C#N)=C/C=C1/C=CC=CN1C	Cycloheximide cs 27.1
NNC(=O)CSc1cccc2cccnc12	none
CCOC(=O)N1C(=O)[C@](CC)(c2ccccc2)N1C(=O)OCC	Cycloheximide cs 19
Cc1cccc(C2c3[nH]c4ccccc4c3CCN2C(=O)Cc2nc(-c3ccccc3)n[nH]2)n1 (centres undefined)	Pf growth 48h 12µM
CNC(=O)NC(=O)C(C)OC(=O)c1ccc(Cl)c(S(=O)(=O)Nc2ccc(F)cc2)c1 (centres undefined)	none
O=C(NNC(=O)c1cnccn1)c1ccc(Cl)c(Cl)c1	Pf growth 48h inconclusive, Pf growth 96h 3.7µM
COc1ccc(C(=O)N2CCN(C(=O)Cc3ccccc3)CC2)cc1	none (no result: NS1 function inh)
CCSc1nsc(NC(=O)Nc2cccc(OC)c2)n1	Pf growth 48h inconclusive, Pf growth 96h inconclusive, Cycloheximide cs 29 (no result: Shiga inhibitor)
Cc1c(C)n(CCCN(C)C)c2ncnc(NCc3ccccc3)c12	none
Nc1ccccc1SC/C=C/CSc1ccccc1N	Shiga inhibitor 68, Cycloheximide cs 37 (no result: Pf growth 48h)
CCOC(=O)c1nnn(CC(=O)Nc2ccccc2)c1C(=O)OCC	Pf growth 96h inconclusive (no result: NS1 function inh)
CN(Cc1cccc(Cl)c1Cl)CC(O)COc1ccccc1 (centres undefined)	none
c1ccc(Cn2cc(CN3CCCO3)c(-c3ccc4c(c3)OCO4)n2)cc1	Pf growth 96h inconclusive
Cn1cccc1CC(=O)N/N=C/c1ccc(C(C)(C)C)cc1	Shiga inhibitor 54.2, Cycloheximide cs 22.3
CCCn1c(N)c(N(CCOC)C(=O)COC(=O)CSc2cc(C)c3ccccc3n2)c(=O)[nH]c1=O	none (no result: Shiga inhibitor, NS1 function inh, Cycloheximide cs)
CC(=O)c1ccc(NC(=O)COc2ccc3c(c2)OCO3)cc1	Pf growth 96h inconclusive, Cycloheximide cs 19.3 (no result: NS1 function inh)
CCC(=O)Nc1ccc(NCc2ccc(-c3ccccc3)cc2)cc1	Pf growth 96h inconclusive
CCOC(=O)CC1CCCCN1C(=O)c1cc(COc2cccc3cnccc23)on1 (centres undefined)	none
CC(C)(C)c1ccc(OC(=O)c2ccccc2)cc1	none
Cc1ccc(OCC(=O)N2CCOCC2)cc1C	Shiga inhibitor 44, Cycloheximide cs 31
COc1cccc(OC)c1-c1nn(-c2ncc(C(F)(F)F)cc2Cl)c(=O)o1	none
NC(=O)C1Cc2ccccc2CN1C(=O)c1nn(Cc2ccccc2)c(=O)c2ccccc12 (centres undefined)	Pf growth 48h 9.3µM, Pf growth 96h 5.9µM (no result: Shiga inhibitor, NS1 function inh, Cycloheximide cs)
c1cc2c(cc1OCCNC1CCCC1)CCC2	Pf growth 96h 12µM
Cc1ccc(S(=O)(=O)C2(C(=O)Nc3cccc(F)c3)CC2)cc1	none

Compound activity deposited in PubChem BioAssay by National Center for Advancing Translational Sciences (NCATS).
